Bioassay records as filed in PubChem BioAssay.
Only some compounds are listed: those with a hit (about 2.8% of all), similar ones and a draw of the others.
PI4K2A block: qHTS for small molecular inhibitors of PI4K2A. Phosphatidylinositol 4-kinase type 2-alpha (Homo sapiens), Q9BTU6. purified PI4K2A, ADP-Glo luminescence, 1 h; hits give low values. activity change, negative = inhibition, % at 76.9 µM. actives 0.13% (n = 420,000); in the data active = activity change below about -50%; inconclusive = mostly about -30% to -49%;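 also: -100% = wells without enzyme as full effect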
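In this quantitative HTS, ADP production by PI4K2A was quantified luminescently after 1 h at ambient temperature; 100 microM adenosine served as plate-quality control.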
POLH inh: qHTS for Inhibitors of Polymerase Eta; Potency, µM (doses to about 114 µM), without a hit: at the highest dose activity change, negative = inhibition, most hits filed as inhibitors; recombinant Pol eta, fluorescent DNA replication assay; actives 1.2% (n = 390,000); AID 588591, 2011; DNA polymerase eta (Homo sapiens), Q9Y253; also: potency is read from the fitted curve at half-maximal effect; % is scaled to controls: 0 for no effect and ±100 for the full control effect
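Pol eta at 10 nM preincubated with compounds 15 min at room temperature; reaction started with fluorescent substrate (50 nM final) and read kinetically at 0 and 10 min.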
POLK inh: qHTS for Inhibitors of Polymerase Kappa | purified Pol kappa, fluorescent DNA synthesis assay, 10 min | Potency, µM (series often up to 107 µM), without a hit: at the top dose activity, negative = inhibition, actives largely listed as inhibitors | actives 0.53% (n = 400,000); also: potency is read from the fitted curve at half-maximal effect; % is scaled to controls: 0 for no effect and ±100 for the full control effect
Target sequence (Q9UBT6 whole entry, looked up): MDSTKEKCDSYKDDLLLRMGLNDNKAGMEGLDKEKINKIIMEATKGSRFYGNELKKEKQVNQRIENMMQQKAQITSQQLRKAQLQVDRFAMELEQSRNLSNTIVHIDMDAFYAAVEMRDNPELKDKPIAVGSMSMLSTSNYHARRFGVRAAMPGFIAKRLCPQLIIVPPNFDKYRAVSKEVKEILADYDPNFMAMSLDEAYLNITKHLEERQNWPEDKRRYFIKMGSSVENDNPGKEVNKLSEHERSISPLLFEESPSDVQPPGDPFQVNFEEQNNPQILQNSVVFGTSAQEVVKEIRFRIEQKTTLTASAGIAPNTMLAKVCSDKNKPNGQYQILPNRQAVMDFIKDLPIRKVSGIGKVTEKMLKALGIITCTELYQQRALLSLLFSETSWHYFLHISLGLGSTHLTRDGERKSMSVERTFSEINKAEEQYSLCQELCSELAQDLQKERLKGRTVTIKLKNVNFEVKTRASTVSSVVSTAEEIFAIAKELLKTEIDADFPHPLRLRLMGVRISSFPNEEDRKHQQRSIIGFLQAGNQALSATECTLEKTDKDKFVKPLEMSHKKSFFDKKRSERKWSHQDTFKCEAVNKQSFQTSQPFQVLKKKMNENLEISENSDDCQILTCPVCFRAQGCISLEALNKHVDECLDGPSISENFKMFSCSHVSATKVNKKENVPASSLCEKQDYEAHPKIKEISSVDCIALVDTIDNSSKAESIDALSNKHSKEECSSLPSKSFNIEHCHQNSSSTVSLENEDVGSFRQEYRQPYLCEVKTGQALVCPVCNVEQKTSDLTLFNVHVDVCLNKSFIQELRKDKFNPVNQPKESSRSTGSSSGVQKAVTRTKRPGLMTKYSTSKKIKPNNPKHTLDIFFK
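Fluorescent qHTS in 1536-well format: enzyme (10 nM) and compound sat 15 min at room temperature before 50 nM substrate (final) was added. Signal taken at 0 and 10 min; no-enzyme buffer wells were negative controls.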
PI5P4Ka inh: qHTS for Inhibitors of phosphatidylinositol 5-phosphate 4-kinase (PI5P4K). Phosphatidylinositol 5-phosphate 4-kinase type-2 alpha (Homo sapiens), P48426. PI5P4Kalpha enzyme, ADP-Glo luminescence, 60 min; hits give low values. max response, %. actives 1.2% (n = 330,000). AID 652105, 2013; active = max response of -50% or lower; inconclusive = between -30% and -50%; inactive = -30% or higher; also: value at the top dose of about 77 µM; % is scaled to controls: 0 for no effect and ±100 for the full control effect
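Quantitative HTS of the MLSMR library against PI5P4Kalpha with substrate. ATP added last at 5 microM final; room temperature, 60 minutes. Remaining ATP depleted, ADP converted and read as luminescence.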
POLI inh: qHTS for Inhibitors of Polymerase Iota; Pol iota fluorescent replication assay, 10 min; actives 1% (n = 390,000); Potency, µM (doses to about 115 µM), for inactives: at the highest dose activity, negative = inhibition, actives largely listed as inhibitors; also: potency is read from the fitted curve at half-maximal effect
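Pol iota at 10 nM preincubated 15 min with compounds at room temperature; reaction started with fluorescent substrate, 50 nM final. Fluorescence read kinetically at 0 and 10 min; buffer-only wells as negative control.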
Pol beta inh: qHTS Assay for Inhibitors of DNA Polymerase Beta; P06746; Pol beta primer extension/strand displacement, fluorescence kinetic; Potency, µM (highest dose often 114 µM), without a hit: at the top dose activity change, negative = inhibition, hits mostly inhibitors; actives 1.3% (n = 340,000); also: potency is read from the fitted curve at half-maximal effect; % is scaled to controls: 0 for no effect and ±100 for the full control effect
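Kinetic readout of DNA synthesis with strand displacement by Pol beta. Compound and 10 nM enzyme sit 15 min at room temperature; 50 nM substrate starts the reaction, read immediately and at 10 min.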
* = called active by the depositor; ? = inconclusive; / = not tested or not shown; ! = a repeat was not active; [ ] = another dose, or the depositor's remark. Unless noted, calls follow the shape of the dose curve; as a rule, active = well fitted inhibition curve with a large enough effect; inconclusive = small, poorly fitted or top-dose-only effect, or another doubt; inactive = no such curve, though single readings can be large or run the other way.

SMILES | PI4K2A block | POLH inh | POLK inh | PI5P4Ka inh | POLI inh | Pol beta inh
O=C(COc1ccc(/C=N/NC(=O)c2cc3ccccc3o2)cc1Br)Nc1ccccc1 | -20 | 0.89µM* | -5% | -22 | ? | 5.6µM*
C=CCSC1=N/C(=C\c2cc(OCC)c(OC(C)=O)c([N+](=O)[O-])c2)C(=O)S1 | -3 | ? | 32µM* | -72* | 20µM* | 20µM*
Cc1ccc(-c2[nH]nc3c2C(c2ccsc2)C(C#N)=C(N)O3)cc1 (stereo not drawn) | -1 | -7% | 1% | -52* | 12% | 12%
CCCCCCSc1ccc([C@@H]2[C@H]3C(=O)N(C)C(=O)[C@H]3[C@]3(C(=O)OC)CCCCN23)cc1 | 3 | -16% | -5% | 13 | 13% | /
COc1ccc2c(c1)c(=O)oc1cc(OCC(=O)N3CCCC(C)C3)ccc12 (stereo not drawn) | 7 | ? | -22% | -11 | ? | 4µM*
CCCC(=O)OC12CCCN(C1)/C(=C/c1ccccc1)C2 (stereo not drawn) | 2 | / | / | / | / | /
COc1ccc(C2C(C#N)=C(N)OC3=C2C(=O)CC(C)(C)C3)cc1 (stereo not drawn) | 14 | -18% | 3% | -5 | -8% | -5%
CC(C)(C)NC(=O)Cn1cc(S(=O)(=O)Cc2ccc(F)cc2)c2ccccc21 | 1 | 16% | -1% | / | 14% | 1%
CC[C@H]1OC(=O)[C@H](C)[C@@H](O[C@H]2C[C@@](C)(OC)[C@@H](O)[C@H](C)O2)C(C)[C@@H](O[C@@H]2O[C@H](C)C[C@H](N(C)C)[C@H]2O)[C@](C)(O)C[C@@H](C)CN(C)[C@H](C)[C@@H](O)[C@]1(C)O (stereo partly drawn) | 0 | / | / | / | / | /
O=C(COc1ccc(F)cc1)Nc1ccc(C(=O)OCc2cc(=O)n3nc(C4CC4)sc3n2)cc1 | 0 | -5% | -8%[60.1 µM] | / | 8% | 7%
CC(=O)Nc1nc(=S)ss1 | 3 | 2% | -5% | -58* | ? | 19%
CCOC(=O)c1c(C)nc(C)c(C(=O)OCC)c1-c1ccc(OC)cc1 | -1 | -7% | -8% | / | 28% | 0.16µM*!
CC(C)(C)n1ncc2c(=O)n(Cc3cccc(OC(F)(F)F)c3)cnc21 | / | / | -1% | / | 11% | /
O=C(CSc1nc2ccccc2c(=O)n1Cc1ccccc1)Nc1ccc(Br)cc1C(=O)O | 1 | 89µM* | -17% | -75* | ? | ?
COc1cc2nc(N3CCCCC3)nc(NC(C)C)c2cc1OC | / | / | -21% | / | 31% | /
Cc1c(NC(=O)c2ccc(Cl)nc2)cccc1-c1nc2cccnc2s1 | 5 | -18% | -1% | 1 | -10% | 10%
CCOC(=O)C1=C(C)N=c2s/c(=C/c3cccc([N+](=O)[O-])c3O)c(=O)n2C1c1ccccc1 (stereo not drawn) | -5 | -19% | -10% | -55* | ? | ?
COc1ccc(Cl)cc1NC(=O)CSc1nnc2[nH]c(=O)cc(-c3ccccc3)n12 | 0 | 89µM* | -2%[60.1 µM] | / | 1% | 6%
COc1ccc(CCNC(=O)C2CC(c3ccccc3F)=NO2)cc1 (stereo not drawn) | 4 | -1% | 10% | -11 | 16% | -21%
c1coc(-c2nn3c(-c4ccco4)nnc3s2)c1 | -5 | ? | ? | -62* | ? | 28µM*
CCn1c2ccccc2c2cc(/C=N/NC(=O)c3ccc(O)cc3)ccc21 | 5 | ? | ? | -28 | ? | ?
COc1ccc(COc2ccsc2C(=O)Nc2ccc(Cl)c(Cl)c2)cc1 | 0 | ? | -1% | / | 45% | 35µM*
Cc1[nH]n(-c2ccccc2)c(=S)c1C=NCCCN=Cc1c(C)[nH]n(-c2ccccc2)c1=S | 1 | ? | 0% | -76* | 17% | 7%
O=C(O)c1cccc2c1C(=O)c1ccc(-c3ccc(F)cc3OCc3ccccc3)cc1S2(=O)=O | -3 | 79µM* | -33% | -27 | ? | /
COc1cccc(-c2nc(SCc3cccc(Br)c3)n3[nH]c(=O)cc3n2)c1 | 3 | ? | -43% | / | ? | 13µM*
SMILES | PI4K2A block | POLH inh | POLK inh | PI5P4Ka inh | POLI inh | Pol beta inh
Cc1ccc(/C=C/C(=O)O)cc1S(=O)(=O)N(C)CCO | 0 | -11% | -1% | -64* | -1% | -1%
CCn1c(C)c(C)c2cc(C(=O)NCCCN3CCCCCC3)ccc21 | 3 | -6% | -12% | -10 | 89µM* | 5%
COC(=O)c1c(C)cc(O)cc1O | -1 | -14% | 21% | 5 | 20% | /
CCOC(=O)c1oc2c(c1C)-c1nn(Cc3ccc(Cl)cc3)cc1CC2 | 3 | / | -12% | / | 6% | 6%
COC(=O)c1ccccc1NC(=O)CCS(=O)(=O)c1ccc(Br)s1 | -2 | -13% | -6% | 8 | -11% | 0%
Cc1ccc2nc(NC3=NC4(CCCC4)C4=C(CCCC4=O)N3)oc2c1 | -1 | / | / | / | / | /
COc1ccc(C#Cc2c[nH]c(=O)c3cncnc23)cc1OC | / | / | -13% | / | -15% | /
O=C(Nc1ccc(OC(F)(F)F)cc1)Nc1c(-c2ccc(F)cc2)nc2ncccn12 | 1 | / | / | / | / | /
CCCn1c(SCC(=O)Nc2nnc(-c3ccccc3)s2)nnc1-c1ccccn1 | -1 | ? | -10% | 5 | ? | 22µM*
O=CN/C=C/c1cc(O)ccc1O | -10 | 50µM* | 45µM* | -64* | 22µM* | ?
NS(=O)(=O)c1ccc(N2CCCCS2(=O)=O)cc1 | 0 | / | / | / | / | /
CC(C)CN1CCC(=O)N([C@H](COc2ccccc2)Cc2ccccc2)CC1 | 1 | -11% | -17% | 1 | 89µM*! | 7%
Cc1nc(-c2ccccc2)sc1-c1ccc(SCC(=O)Nc2cccc(C(F)(F)F)c2)nn1 | -3 | 4% | -4% | / | 5% | 14%
Cc1ccnc(NC(=O)CCS(=O)(=O)c2ccccc2)c1 | 0 | 7% | -13% | -8 | 16% | 22µM*
CCOc1ccc2nc(SCC(=O)NC(=O)NCc3ccco3)[nH]c2c1 | -3 | ? | -23% | ? | ? | 50µM*
COc1cc(/C=C/c2nc3ccccc3c(=O)[nH]2)cc(Br)c1O | 3 | ? | -8% | -1 | ? | ?
COc1ccccc1NC(=S)OCCN1CCCC12CCC(c1ccccc1)CC2 (stereo not drawn) | -5 | / | / | / | / | /
COc1ccc(-n2c(=O)c3c4c(sc3n(Cc3ccc(C(C)(C)C)cc3)c2=O)CCC4)c(OC)c1 | -2 | -10% | 0% | / | -10% | 12%
